Rows were chosen to be rich in hits. Some 21% of all compounds tested hit in one or more screens of this group.
Pf growth 96h: P. falciparum growth inhibition at 96 hours; P. falciparum luciferase reporter growth, 96 h; Potency, µM (titrated, usually from 28.7 µM), usual class: inhibitors; actives 6.9% (n = 320,000)
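P. falciparum expressing integrated firefly luciferase, in erythrocytes at 2% hematocrit, 0.05% parasitemia, incubated with compounds 96 h at 37 C, 5% CO2. Growth inhibition read as loss of luminescence; two-generation exposure targets delayed-death apicoplast inhibitors.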
Cycloheximide cs: affects cycloheximide protein synthesis inhibition readout, counter-screen | AID 2314 | cell reporter, cycloheximide protein synthesis inhibition counterscreen | max response, % | actives 12% (n = 300,000); in the data active = max response mostly above about 13%, no sharp cut-off; inactive = mostly below about 14%; note: read at 38.3 µM for the half of the compounds with a filed dose
Shiga inhibitor: Shiga toxin inhibition; inhibition, % at 38.7 µM; AID 2315; actives 9.2% (n = 290,000); Vero cells, Shiga toxin protein synthesis inhibition reporter; in the data active = inhibition mostly above about 28%, no sharp cut-off; inactive = mostly below about 43%
NS1 inh: influenza NS1 inhibition | Potency, µM (doses to about 46.1 µM) | actives 0.4% (n = 270,000); calls by dose curve; note: actives are rising curves; nearly all actives have a fitted effect of over 50% in size
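In this qHTS, NS1 from influenza A is expressed in budding yeast, where it slows growth. Cells are switched from glucose to 2% galactose medium (pH 6.0, -URA), treated with compound, and growth recovery is read at OD600.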
Pf growth 48h: inhibits P. falciparum growth in the first generation, 48 h; Potency, µM (series often up to 28.7 µM), usual class: inhibitors; AID 504832; P. falciparum luciferase growth in erythrocytes, 48 h; actives 5.9% (n = 310,000)
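Compounds are pin-transferred into medium, infected erythrocytes (2% hematocrit, 0.1% parasitemia final) are added, and plates sit one parasite generation at 37 C in 5% CO2. Detection reagent is then added and luminescence measured.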
Of the large screens only hits and unclear results are named; the others gave an inactive call; ! = not active in a repeat. Unless noted, calls come from the whole dose curve; as a rule, active = well fitted inhibition curve with a large enough effect; inconclusive = small, poorly fitted or top-dose-only effect, or another doubt; inactive = no such curve, though single readings can be large or run the other way.

CCCCCCCCNC(C)C(O)c1ccc(SC(C)C)cc1 (centres undefined)	Pf growth 96h 0.928µM!, Pf growth 48h 1.85µM
CCc1nc(OCc2ccco2)c2sc3nc4c(cc3c2n1)COC(C)(C)C4	none (no result: Pf growth 96h)
CCc1ccc(OCC(=O)Nc2ccc3c(c2)OCCO3)cc1	Cycloheximide cs 27.0
COc1cc2oc(=O)cc(-c3ccc(-c4ccc(N(C)C)cc4)cc3)c2c(OC)c1OC	Cycloheximide cs 64, Shiga inhibitor active (no result: Pf growth 96h, NS1 inh, Pf growth 48h)
c1ccc(-c2ccc(-n3ccnc3)cc2)cc1	Pf growth 96h inconclusive, Cycloheximide cs 8.0, Pf growth 48h inconclusive
CCN(CC)CCn1c2ccccc2c2cnc(N)c(C#N)c21	Pf growth 96h 2.6µM, Pf growth 48h 2.6µM
COc1cc(CCNC(=O)c2ccccc2NC(=O)C2=C(C)OCCS2)cc(OC)c1OC	Pf growth 48h inconclusive
CC(=O)Nc1ccc(N/C=C/C(=O)C(C)(C)C)cc1	Cycloheximide cs 18, Shiga inhibitor 39 (no result: Pf growth 96h)
CCOc1ccccc1N1CCN(c2ncnc3scc(-c4ccc(OC)cc4)c23)CC1	Pf growth 96h inconclusive, Pf growth 48h 5.86µM
Nc1ccc(Oc2ccc3nc(-c4ccccc4)c(-c4ccc([N+](=O)[O-])cc4)nc3c2)cc1	Pf growth 96h inconclusive, Pf growth 48h inconclusive
NC1=NC[C@H](c2ccccc2)N1CCCCC1CCCCC1	Pf growth 96h inconclusive, Pf growth 48h inconclusive
O=C(NCCCN1CCCC1)c1ccc2c(c1)N(Cc1ccccc1F)C(=O)c1ccccc1S2(=O)=O	Pf growth 48h 10µM
CCc1ccccc1NC(=O)c1ccc2c(O)c(S(=O)(=O)c3ccc(OC)cc3)c(=O)[nH]c2c1	Pf growth 96h inconclusive
COc1cccc(C2=NN(C(=O)c3cccs3)C(O)(C(F)(F)F)C2)c1 (centres undefined)	Pf growth 48h 3.7µM (no result: NS1 inh)
CCC1Oc2ccc(C)cc2N(CC(=O)N2CCN(c3ccc(F)cc3)CC2)C1=O (centres undefined)	Pf growth 48h inconclusive
Fc1ccc(/C=C\c2nccc3c2[nH]c2ccccc23)cc1	Pf growth 48h inconclusive
Cn1c(=O)c(=O)n(C)c2cc(S(=O)(=O)Nc3ccc4c(c3)OCCO4)ccc21	Cycloheximide cs 61.6, Shiga inhibitor 115.2, Pf growth 48h 3.29µM
CC(OC(=O)CCc1ccccc1)C(=O)Nc1ncc(Cl)cc1Cl (centres undefined)	none
O=C(Nc1nccc(-c2cccs2)n1)c1ccccc1Cl	Cycloheximide cs 32, Shiga inhibitor 53
Cc1nc2c(C(=O)N3CCCCC3)cnn2c(C)c1Cc1ccccc1F	Cycloheximide cs 71.3, Shiga inhibitor 157.3
O=C(CP(=O)(c1ccccc1)c1ccccc1)Nc1cccc(CP(=O)(c2ccccc2)c2ccccc2)c1	Pf growth 96h 7.4µM, Pf growth 48h inconclusive
O=C(Nn1cnnc1)c1ccc(OC(F)(F)C(F)C(F)(F)F)cc1 (centres undefined)	none
CCOC(=O)C1(Cc2ccccc2C)CCCN(C(=O)CCn2nccc2C)C1 (centres undefined)	none
CC(CC(=O)Nc1ccc(Cl)c([N+](=O)[O-])c1)c1ccccc1 (centres undefined)	none
CCOC(=O)CC(=O)CSc1nc(CC)c(C)cc1C#N	Pf growth 96h inconclusive
Cc1ccc(-c2nnc(/C=C/c3ccccc3)o2)cc1	Cycloheximide cs 50, Shiga inhibitor 147
O=C(C[n+]1ccccc1)N/N=C/c1cccs1	none (no result: NS1 inh)
Cc1ccc(N=C2C(=O)Nc3ccccc32)c(C)c1	none
Cc1nc(Nc2ccc3c(c2)OCCO3)c2oc3ccccc3c2n1	Cycloheximide cs 26, Shiga inhibitor 83
CCC(C)c1ccccc1NC(=S)Nc1cccnc1 (centres undefined)	Pf growth 48h inconclusive
COCc1ccc(O)c2ncccc12	Pf growth 96h inconclusive, Cycloheximide cs 26.2 (no result: Pf growth 48h)
C(=C/c1ccnc2nc(SC/C=C/c3ccccc3)nn12)/c1ccccc1	Pf growth 96h 15µM, Pf growth 48h inconclusive
COc1ccc(Cl)cc1Nc1nc(-c2sc(NC(=O)CC(C)C)nc2C)cs1	Pf growth 96h 9.3µM, Pf growth 48h 10µM
O=C(/C=C/c1cccc(F)c1)NCCCn1ccnc1	none (no result: Pf growth 48h)
COc1cccc(CNC(=O)CCC2CCCN(Cc3cc4ccccc4o3)C2)c1 (centres undefined)	Pf growth 96h inconclusive, Pf growth 48h inconclusive
CCC(C)(C)C1CCc2[nH]nc(C(=O)NCc3ccc(OC)cc3)c2C1 (centres undefined)	Pf growth 48h inconclusive (no result: Cycloheximide cs, Shiga inhibitor, NS1 inh)
C=CCn1c(NCc2cc(Cl)ccc2O)nc2ccccc21	Pf growth 96h inconclusive, Pf growth 48h inconclusive
COc1cc2[nH]c(=O)n(Cc3ccccc3Cl)c(=O)c2cc1OC	Pf growth 96h 4.7µM
CCOC(=O)N/N=C/c1cc(C)n(-c2cccc3ccccc23)c1C	Pf growth 96h 9.3µM, Pf growth 48h 12µM
Cc1ccnn1CC(=O)N/N=C/c1cn[nH]c1-c1ccc(F)cc1	none
O=C(CNC(=O)c1ccccc1Cl)OC1CCOC1=O (centres undefined)	none (no result: NS1 inh)
CCCOc1ccc(C(=O)NNC(=O)CCNC(=O)c2ccccc2Cl)cc1OC	none (no result: Cycloheximide cs, Shiga inhibitor, NS1 inh)
Cc1ccc(OCCCn2c(=O)sc3ccccc32)cc1	Cycloheximide cs 24, Pf growth 48h inconclusive
Cc1nnc(NC(=O)CSc2nccn2-c2ccc(F)cc2)s1	Pf growth 96h inconclusive, Cycloheximide cs 44.0, Shiga inhibitor 58.6, Pf growth 48h inconclusive (no result: NS1 inh)
O=C(N=C1SC2CS(=O)(=O)CC2N1c1ccc(Cl)c(Cl)c1)C1CCCO1 (centres undefined)	none
Cc1cc(C)cc(NC(=O)CCCN2C(=O)C(c3ccccc3)Oc3cccnc32)c1 (centres undefined)	Pf growth 96h 3.7µM, Pf growth 48h inconclusive
COc1ccc(NC(=O)CSc2ccc(-c3ccco3)nn2)cc1	none
O=C(c1cc(-c2cccc(O)c2)on1)N1CCOCC1	Cycloheximide cs 13, Shiga inhibitor 23
O=C(O)C(CC1CCCCC1)N1CCS(=O)(=O)CC1 (centres undefined)	Pf growth 96h inconclusive (no result: NS1 inh)
Cc1ccc(S(=O)(=O)N(Cc2c(F)cccc2Cl)C(=O)N2CCN(C)CC2)cc1	Pf growth 48h inconclusive (no result: Cycloheximide cs, Shiga inhibitor, NS1 inh)
COc1cc2c(cc1NC(=O)c1ccco1)CCCC2	Cycloheximide cs 51.5, Shiga inhibitor 57.3 (no result: Pf growth 96h, Pf growth 48h)
CCC1(c2ccccc2)ON(c2c(Br)cccc2Br)C1=O (centres undefined)	Pf growth 96h 0.415µM, Pf growth 48h 0.415µM (no result: Cycloheximide cs, Shiga inhibitor, NS1 inh)
CSCCC(NC(=O)COc1ccccc1)C(=O)N1CCN(C(C)=O)CC1 (centres undefined)	none
O=C(COC(=O)/C=C/c1cccc(C(F)(F)F)c1)NCCN1C(=O)CSC1=O	none (no result: Cycloheximide cs, Shiga inhibitor, NS1 inh)
COC(=O)c1[nH]c2cccc(Cl)c2c1NC(=O)CN(C)C1CCCCC1	Pf growth 96h 8.3µM, Pf growth 48h inconclusive
C/C(CC(=O)NC12CC3CC(CC(C3)C1)C2)=N\NC(=O)c1ccc(F)cc1	none
O=C(COC(=O)Cn1cnc2ccccc2c1=O)Nc1cc(Cl)ccc1[N+](=O)[O-]	none
CC(=O)C1=C(C)NC(=S)NC1c1cc([N+](=O)[O-])ccc1O (centres undefined)	none
COc1ccc(Nc2nc(N)nc(CN3CCc4ccccc4C3)n2)cc1	none (no result: Pf growth 48h)

Bioassay records: PubChem, National Center for Advancing Translational Sciences (NCATS)
